Hits are enriched below; roughly 19% of the tested compounds scored in any of these assays.
TDP1 inh = TDP1 (human) enzyme inhibition. Q9NUW8. recombinant TDP1, AlphaScreen DNA substrate cleavage. Potency, µM (titrated, usually from 130 µM), most hits filed as inhibitors. 350,000 compounds, 0.28% hits. AID 485290; also: nearly all actives have a fitted effect of over 40% in size
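Tdp1 1 nM final; 15 min RT w/ cpd; substrate 15 nM, 5 min; beads 10 ug/ml, 10 min; AlphaScreen read. Neg ctrl: no enzyme.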
VP16 counter = inhibits Gal4-VP16 luciferase reporter, ROR gamma counter-screen. Potency, µM (doses to about 53.6 µM), actives largely listed as inhibitors. 310,000 compounds, 3.5% hits. Drosophila S2 Gal4-VP16 UAS-luciferase, luminescence, 20 h;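 also: Gal4-VP16 expression switched on by copper sulfate through the metallothionein promoter; nearly all actives have a fitted effect of over 50% in size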
DT40 TDP1 no CPT = qHTS for Inhibitors of human tyrosyl-DNA phosphodiesterase 1 (TDP1): qHTS in cells in absence of CPT. DT40 Tdp1-/- hTDP1 cells, no CPT, ATP luminescence, 48 h. Potency, µM (series often up to 46.2 µM), usual class: inhibitors. 420,000 compounds, 15% hits; also: nearly all actives have a fitted effect of over 55% in size
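Growth kinetics read by CellTiter-Glo luminescence after ≥48 hr at 37 °C. Cells: DT40 Tdp1-/- stably carrying human TDP1, 400 per well, compound exposure in the absence of CPT (DMSO vehicle).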
RORg inh = inhibitors of mouse ROR gamma transcriptional activity; AID 2551; 310,000 compounds, 5.4% hits; Potency, µM (titrated, usually from 53.6 µM), actives largely listed as inhibitors; Drosophila S2 Gal4-RORgamma UAS-luciferase reporter, 20 h; P51450; also: nearly all actives have a fitted effect of over 60% in size
Target sequence (P51450 whole entry, looked up, the tested form may be a part): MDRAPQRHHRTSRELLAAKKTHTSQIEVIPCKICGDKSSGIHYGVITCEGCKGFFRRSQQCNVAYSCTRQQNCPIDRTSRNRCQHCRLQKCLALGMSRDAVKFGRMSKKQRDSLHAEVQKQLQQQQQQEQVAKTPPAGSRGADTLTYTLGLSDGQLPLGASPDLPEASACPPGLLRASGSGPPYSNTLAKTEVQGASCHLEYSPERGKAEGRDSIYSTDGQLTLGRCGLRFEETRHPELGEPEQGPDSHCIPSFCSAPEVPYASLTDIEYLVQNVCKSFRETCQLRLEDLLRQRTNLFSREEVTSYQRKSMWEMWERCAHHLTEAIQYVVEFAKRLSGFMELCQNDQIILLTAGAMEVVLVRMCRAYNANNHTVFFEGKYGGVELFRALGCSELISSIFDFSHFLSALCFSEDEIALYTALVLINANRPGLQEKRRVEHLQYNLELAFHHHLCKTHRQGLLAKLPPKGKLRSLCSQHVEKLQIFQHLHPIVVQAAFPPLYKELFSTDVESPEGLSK
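Stably transfected Drosophila Schneider cells are the test system, with ROR gamma fused to Gal4 and luciferase under UAS control; luminescence is read after 20 hr of 700 uM copper sulfate induction at ambient temperature.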
TDP1 cell CPT = DT40-hTDP1 cell growth loss with CPT | chicken DT40 Tdp1-/-;hTDP1 cells + 20 nM CPT, ATP luminescence, 48 h | Potency, µM (doses to about 46.2 µM), usual class: inhibitors | 420,000 compounds, 12% hits | AID 686979; also: nearly all actives have a fitted effect of over 55% in size
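Cell growth measured by CellTiter-Glo luminescence after a minimum 48 h, 37 C compound exposure with 20 nM CPT in Tdp1-knockout DT40 cells stably expressing hTDP1, seeded 400/well; qHTS titration format.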
Large screens that a line does not name were inactive. Calls follow the shape of the dose curve; as a rule, active = well fitted curve in the direction sought with a large enough effect; inconclusive = small, poorly fitted or top-dose-only effect, or another doubt; inactive = no such curve, though single readings can be large; an effect the other way counts as inactive or inconclusive.

CCN(CC)S(=O)(=O)c1ccc(NC(=O)c2ccc3c(=O)n4c(nc3c2)CCCCC4)cc1	DT40 TDP1 no CPT 23µM, TDP1 cell CPT 23µM (no result: VP16 counter, RORg inh)
O=C1c2ccccc2C(=O)N1OS(=O)(=O)c1ccc(F)cc1	VP16 counter inconclusive, DT40 TDP1 no CPT 2.1µM, RORg inh inconclusive, TDP1 cell CPT 2.6µM
CCOc1ccc(C(=O)Nc2ccc3c(c2)OCCO3)cc1OC	TDP1 cell CPT inconclusive
Cc1ccc(S(=O)(=O)c2cc3c(=O)n4cccc(C)c4nc3n(C3CCCCC3)c2=N)cc1	none (no result: TDP1 inh)
O=C(O)c1cc(S(=O)(=O)N(Cc2ccccc2)c2ccc(Cl)cc2)ccc1Cl	none (no result: TDP1 inh)
CN(C)c1ccc(CNc2ccc3c(c2)ncn3C(C)(C)C)cc1	none (no result: TDP1 inh)
O=C(c1ccc(CSc2nc3ccncc3n2Cc2cccc(F)c2)cc1)N1CCCCC1	DT40 TDP1 no CPT 21µM, TDP1 cell CPT inconclusive (no result: VP16 counter, RORg inh)
CN(C)CCCNC(=S)NCC(c1ccc(Cl)cc1Cl)c1c[nH]c2ccccc12 (stereo unspecified)	VP16 counter inconclusive, DT40 TDP1 no CPT inconclusive, RORg inh inconclusive, TDP1 cell CPT inconclusive
O=S(=O)(c1ccccc1)c1cnc(-c2ccccc2)nc1N1CCCC1	DT40 TDP1 no CPT 18µM (no result: TDP1 inh)
CCOc1ccc(N(C)S(=O)(=O)c2ccc3[nH]cc(C(=O)NCCCOC)c(=O)c3c2)cc1	DT40 TDP1 no CPT 21µM, RORg inh inconclusive, TDP1 cell CPT 23µM (no result: TDP1 inh)
COc1cc(OC)cc(-c2c(-c3cccs3)c3cc(-c4ccc5[nH]ccc5c4)ccc3n2C)c1	DT40 TDP1 no CPT inconclusive, TDP1 cell CPT inconclusive (no result: VP16 counter, RORg inh)
CCn1c(C(=O)NCc2cc(Br)ccc2OC)cc2oc3ccccc3c21	DT40 TDP1 no CPT inconclusive, TDP1 cell CPT 23µM (no result: VP16 counter, RORg inh)
COc1cc(NC(=O)Cn2c(=O)nc(-c3ccccc3F)c3cc(Cl)ccc32)cc(OC)c1	DT40 TDP1 no CPT 10µM, TDP1 cell CPT 15µM (no result: VP16 counter, RORg inh)
COc1cc(/C=C2/C(=O)ON=C2C)cc(Cl)c1O	VP16 counter inconclusive, DT40 TDP1 no CPT inconclusive, RORg inh 13µM, TDP1 cell CPT 18µM (no result: TDP1 inh)
CSc1nc(NCc2ccco2)c2sc3nc(C(C)C)c4c(c3c2n1)CC(C)(C)OC4	none
O=C(c1cn(Cc2ccccc2)nc1-c1cccnc1)N1CCc2ccccc2C1	DT40 TDP1 no CPT inconclusive, TDP1 cell CPT inconclusive (no result: VP16 counter, RORg inh)
CCc1ccc2[nH]c(=O)c(CN(Cc3ccccc3OC)Cc3nnnn3Cc3ccco3)cc2c1	DT40 TDP1 no CPT inconclusive, TDP1 cell CPT inconclusive
COc1ccc(OC)c(CNC(=O)CCN2C(=O)COc3ccccc32)c1	none
CCC(=O)[C@@H](C)[C@@H](OC(C)=O)[C@H](C)C[C@@H](C)[C@H]1OC(=O)C[C@@]2(O)CC=C(C)C(O2)C(C)=CCCC[C@H](O[C@H]2C[C@@H](OC(N)=O)[C@H](OC(C)=O)[C@@H](C)O2)C=C[C@H](C)C[C@H]1C	DT40 TDP1 no CPT 2.9µM, TDP1 cell CPT inconclusive (no result: TDP1 inh, VP16 counter, RORg inh)
OC[C@@H]1CN(Cc2ccccc2)C[C@H](n2cnc3c(NC4CC4)ncnc32)O1	none (no result: TDP1 inh, VP16 counter, RORg inh)
COc1cccc(-n2nnnc2SCC(=O)NC2CCCC2)c1	VP16 counter inconclusive
Cn1c(=O)c(=O)n(C)c2cc(S(=O)(=O)N3CCN(C4CCCCC4)CC3)ccc21	none
COc1ccc(C(=O)NNC(=O)C2(C)CC2(Br)Br)cc1 (stereo unspecified)	none
CC(C)(C)c1ccc(-c2nc3cc(NC(=O)c4cc5ccccc5o4)ccc3o2)cc1	DT40 TDP1 no CPT inconclusive, TDP1 cell CPT inconclusive (no result: VP16 counter, RORg inh)
CCc1cc(=O)oc2cc(C)cc(OC(C)C(=O)NCCCN3CCOCC3)c12 (stereo unspecified)	none
CCOC(=O)c1cc(-c2ccncc2)nc2c1c(C)nn2C	DT40 TDP1 no CPT 18µM, TDP1 cell CPT inconclusive
Cc1c(C(=O)OC(C)CCN(C)C)oc2ccccc12 (stereo unspecified)	none
CCNC(=S)Nc1ccc2c(c1)c(=O)n(C)n2Cc1cccc(C(F)(F)F)c1	DT40 TDP1 no CPT 23µM, TDP1 cell CPT inconclusive (no result: TDP1 inh, VP16 counter, RORg inh)
COc1cc2c(cc1OC)C(COc1ccc(C(C)C)cc1)NCC2 (stereo unspecified)	VP16 counter inconclusive, DT40 TDP1 no CPT 16µM, TDP1 cell CPT inconclusive
COc1ccc(C2CC23N=C(c2ccccc2)OC3=O)cc1 (stereo unspecified)	DT40 TDP1 no CPT inconclusive, TDP1 cell CPT 18µM
Cc1ccc(C(=O)c2c(NC(=O)c3ccccc3C)sc(C)c2C)cc1	DT40 TDP1 no CPT inconclusive, TDP1 cell CPT inconclusive
COc1ccc(CCNc2c(N)n(Cc3ccccc3)c(=O)[nH]c2=O)cc1OC	DT40 TDP1 no CPT inconclusive
Cc1ccc(-c2nn3c(C)nnc3s2)cc1NC(=O)c1ccc(-c2cccc(Cl)c2)o1	DT40 TDP1 no CPT 18.4µM, TDP1 cell CPT 23.1µM
COc1cccc(-c2nnc3sc(C4CCCCC4)nn23)c1	DT40 TDP1 no CPT 21µM, TDP1 cell CPT 18µM
O=C(NCC1CCCO1)c1cc(-c2ccccc2)nc2ccc(Br)cc12 (stereo unspecified)	DT40 TDP1 no CPT inconclusive, TDP1 cell CPT inconclusive
c1ccc2oc(-c3csc(NCC4CCCO4)n3)cc2c1 (stereo unspecified)	VP16 counter inconclusive, DT40 TDP1 no CPT inconclusive, RORg inh 7.9µM, TDP1 cell CPT inconclusive
CCOc1ccccc1CNC(=O)CCCN1C(=O)CCn2nc(-c3cccn3C)cc21	DT40 TDP1 no CPT inconclusive, TDP1 cell CPT 18µM (no result: VP16 counter, RORg inh)
C[C@H](NC(=O)C[C@@H]1CC[C@H]2[C@@H](COC[C@H](O)CN2Cc2ccc(C(F)(F)F)cc2)O1)c1ccccc1	DT40 TDP1 no CPT 20.6µM, TDP1 cell CPT 18.4µM (no result: TDP1 inh, VP16 counter, RORg inh)
COC(=O)c1ccc(OCC(O)CN2CCN(CC(O)COc3ccc(C(=O)OC)cc3)CC2)cc1 (stereo unspecified)	DT40 TDP1 no CPT inconclusive, TDP1 cell CPT inconclusive (no result: TDP1 inh)
Cc1ccc(N2N=C(c3ccc(F)cc3)CC2c2ccco2)cc1 (stereo unspecified)	VP16 counter inconclusive, DT40 TDP1 no CPT inconclusive, RORg inh inconclusive, TDP1 cell CPT 18µM (no result: TDP1 inh)
O=c1c2ccccc2sn1-c1ccccc1	VP16 counter 2.8µM, DT40 TDP1 no CPT 2.9µM, RORg inh 3.5µM, TDP1 cell CPT 2.6µM
CCOC(=O)c1[nH]c2c(c1Cc1ccccc1)C(=O)CC(c1ccc(Cl)cc1)C2 (stereo unspecified)	DT40 TDP1 no CPT 23.1µM, TDP1 cell CPT 16.4µM (no result: VP16 counter, RORg inh)
CC(C)Cn1c(CN2CCN(c3ccccc3F)CC2)nc2c1c(=O)[nH]c(=O)n2C	DT40 TDP1 no CPT inconclusive, RORg inh inconclusive
O=C(NC1CC1)C1CCN(C2CCN(C(=O)c3ccc(C(F)(F)F)cc3)CC2)CC1	none
Cc1ccc(Cl)cc1N(CC(=O)NC1CCCCC1)S(C)(=O)=O	none
CCCOc1ccc(C(=O)NCc2cccnc2)cc1	TDP1 cell CPT inconclusive
COc1ccc(-c2nc(=S)c3c([nH]2)Oc2ccc(C)cc2C3)cc1O	none
Cc1ccc(NS(=O)(=O)c2ccc(-c3cnc(C4CC4)o3)cc2)c(C)c1	DT40 TDP1 no CPT 1µM, TDP1 cell CPT 1.5µM
c1ccc(CCNc2ncnc3ccccc23)cc1	VP16 counter 0.562µM, DT40 TDP1 no CPT 0.651µM, RORg inh 1.12µM, TDP1 cell CPT 0.517µM

Screens: PubChem, National Center for Advancing Translational Sciences (NCATS)
